Source: PubChem BioAssay (National Center for Advancing Translational Sciences (NCATS))
The list is not random: actives were taken first. Their share in the collection is about 12%.
Marburg entry inh: inhibitors of Marburg virus binding or cell entry. Marburg virus pseudotyped entry inhibition, cell reporter. Potency, µM (doses to about 37.8 µM), inactives show top-dose activity change, negative = inhibition, most hits filed as inhibitors. actives 1.8% (n = 300,000). AID 540276; calls by dose curve; tested in HEK293 cells; also: potency is read from the fitted curve at half-maximal effect; % is scaled to controls: 0 for no effect and ±100 for the full control effect
Shiga inhibitor: blocks Shiga toxin action in Vero cells | AID 2315 | inhibition, % at 38.7 µM | actives 9.2% (n = 290,000) | Vero cells, Shiga toxin protein synthesis inhibition reporter; in the data active = inhibition mostly above about 28%, no sharp cut-off; inactive = mostly below about 43%; also: 0% is about no effect
CHX counter: counter-screen hit for Shiga toxin inhibitors, cycloheximide. cell reporter, cycloheximide protein synthesis inhibition counterscreen. max response, %. actives 12% (n = 300,000). AID 2314; in the data active = max response mostly above about 13%, no sharp cut-off; inactive = mostly below about 14%; also: read at 38.3 µM for the half of the compounds with a filed dose; 0% is about no effect
LASV entry inh: Lassa virus entry inhibition | AID 540256 | Potency, µM (top dose mostly 37.9 µM), for inactives: at the highest dose activity change, negative = inhibition, most hits filed as inhibitors | actives 1.2% (n = 300,000) | Lassa virus pseudotype entry inhibition, cell reporter; calls by dose curve; tested in HEK293 cells; also: potency is read from the fitted curve at half-maximal effect; % is scaled to controls: 0 for no effect and ±100 for the full control effect; nearly all actives have a fitted effect of over 50% in size
Numbers without * were called inactive; ? = inconclusive; / = no result given; [ ] = remark or other dose.

SMILES	Marburg entry inh	Shiga inhibitor	CHX counter	LASV entry inh
C/C(=N\NC(=O)C1CCCC1)c1ccc(C(C)C)cc1	19%[46.1 µM]	52*	24*	-27%[46.1 µM]
CCOc1ccc(Nc2nc(-c3cccnc3)cs2)cc1	15%	57*	40*	-11%
CCCCCCCCCCCCCCOc1ccc(C(=O)O)o1	/	12	4	/
CC(=O)c1ccc(NC(=O)CCc2c(C)nn(-c3ccc(N4CCCCC4)nn3)c2C)cc1	/	/	/	10%[46.1 µM]
O=C(/C=C/c1cn(-c2ccccc2)nc1-c1ccccc1)Nc1ccc(C(=O)O)cc1	-5%	63*	14	?
CCN(CC)CCNc1ccc(C)c2sc3ccc(O)cc3c(=O)c12	2.2µM*	/	/	?
CSc1nc2nccc(-c3ccc(-c4ccccc4)cc3)n2n1	-19%	3	6	?
Cc1ccccc1OCCCCn1cnc2ccccc21	-22%	23	16*	-2%
CCCCCCCC#Cc1ccccc1C=NS(=O)c1ccc(C)cc1 (stereo not drawn)	4%[14.2 µM]	/	/	/
CC1(C)Oc2ccc(NC(=O)c3ccco3)cc2O1	-12%	91*	32*	?
C=CCc1ccccc1OCC(O)CN1CCN(CCN2C(=O)c3cccc4cccc(c34)C2=O)CC1 (stereo not drawn)	11µM*	38	6	?
Cc1cc(C)n(CCc2nc3c4ccccc4nc(N4CCN(c5ccc(F)cc5)CC4)n3n2)n1	0%[46.1 µM]	/	/	/
Cn1cccc1/C=N/n1c(-c2ccccc2)n[nH]c1=S	?	-2	-1	?
COc1ccc(/C=C/C(=O)C2(O)CCCCC2)cc1	?	47*	19*	?
CC1CCN(c2nc(/C=C/c3ccccc3)nc3ccccc23)CC1	?	13	9	?
Cn1ccnc1SCC(=O)Nc1cccc(O)c1	?	58	21*	16%
COc1cccc(CNC(=O)CCn2cnc3ccccc3c2=O)c1	/	/	/	5%[46.1 µM]
O=C(CCOc1ccccc1)Nc1ccccc1F	/	74*	32*	/
c1cncc(-c2noc(C34CC5CC(CC(C5)C3)C4)n2)c1	14%	36*	22*	-25%
CCCCN1C(=O)CN(C2CCCCCC2)C(=O)C1c1ccc(OCC)c(OC)c1 (stereo not drawn)	/	/	/	-18%[46.1 µM]
c1ccc(CNCCC(Cc2ccccc2)c2ccco2)cc1 (stereo not drawn)	?	17	-2	?
COC(=O)c1cc(NC(=O)Cn2c(=O)oc3ccccc32)cc(C(=O)OC)c1	12%[46.1 µM]	-1	-1	4%[46.1 µM]
COc1cc(CSc2nnnn2-c2ccc(C)cc2)cc(OC)c1OC	?	-9	2	3.7µM*
O=C(CSCc1ccccc1)Nc1nccs1	10%	21	18*	4%
COC(=O)c1ccc(COC(=O)c2cccn2C)o1	?	140*	24*	13%[46.1 µM]
SMILES	Marburg entry inh	Shiga inhibitor	CHX counter	LASV entry inh
Cc1nn(-c2ccc(N3CCCCC3)nn2)c(C)c1CCC(=O)Nc1ccc(F)c(F)c1	?	103*	60*	?
O=C(NCCCN1CCCC1=O)c1cc(=O)c2ccccc2o1	4%	-19	1	-5%
c1ccc(-n2nnc3ccccc32)nc1	20%	67*	26*	2%
O=c1nccc(N/N=C/c2ccccc2O)[nH]1	5.6µM*	31	27*	?
COc1ccc(C(=O)Nc2ccc(S(=O)(=O)N3CCc4ccccc43)cc2)cc1	?	/	/	13µM*
CC(=O)c1cccc(-n2c(CCC(=O)O)ccc2-c2ccc(C)cc2)c1	-2%	18	3	?
COc1ccccc1CNC(=O)CN1CCN(c2ccc(C(C)=O)cc2)CC1	?	16	-5	-21%[46.1 µM]
COc1cc(/C=N/NC(=O)c2sc3nc(C)cc(C)c3c2N)ccc1O	-14%[46.1 µM]	13	1	-30%
COc1ccc(Oc2nnnn2-c2ccccc2)cc1	27%	31*	32*	?
O=c1c2ccccc2c(-c2ccc(Cl)cc2)nn1-c1ccccc1	-2%	-9	-1	-2%
Cc1ccc(N(CC(=O)NCCSc2ccccn2)S(C)(=O)=O)cc1	-11%[46.1 µM]	21	2	-16%
COc1ccc2cc3cc(C(=O)NCc4cccnc4)oc3nc2c1	-25%[46.1 µM]	41	15	-5%
c1ccc(-c2cc(N3CCCCC3)ncn2)cc1	?	62*	41*	-15%
COC(=O)N/N=C/c1ccc(-c2ccc(Cl)cc2Cl)o1	9%[46.1 µM]	26	11*	-14%[46.1 µM]
OC1(c2ccc(Cl)c(C(F)(F)F)c2)CCN(CCCC(c2ccc(F)cc2)c2ccc(F)cc2)CC1	/	-15	-16	/
